Several values for one entry are separate records, joined by “and”; a condition that tells them apart may be missing. Equal entries are not always repeated. Results filed as inconclusive are left out. Activity calls are given as the source filed them.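 Rule for the calls, unless noted: active = normalized viability below 100% at a tested concentration; inactive = the rest.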
Experiments:
[1] = Wnt pathway potentiators raising nuclear beta-catenin – imaging, WNT3A-conditioned medium, mouse C2C12, NPC library, primary screen (AID 1117326; in the data active = nuclear beta-catenin stimulation mostly above about 4.2%, no sharp cut-off; inactive = mostly below about 10%); settings: stronger effect = higher value
[2] = stimulators of insulin release from INS-1E, primary screen, cell-based, 5 mM glucose, NPC library (AID 1117329;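 active = compound raises insulin release from rat beta cells at 5 mM glucose, no numeric limit stated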); settings: rat INS-1E insulin secretion, at 10 µM, stronger effect = higher value
[3] = growth inhibition of GSK3B-pretreated HCT116 cells – cell-based, CellTiter-Glo, 0.2 to 20 µM (AID 1117336;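 active = compounds lowering colon cancer cell viability after pretreatment blocking the GSK3B kinase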); settings: HCT116 viability after GSK3B inhibitor, at 20 µM, stronger effect = higher value
[4] = inhibition of endothelial tube formation, primary screen, imaging, VEGF stimulated, CD31 staining, tube area, NPC library (AID 1117340;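 active = compound that reduces growth-factor-driven endothelial tube area in a mixed cell culture, no cutoff stated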); settings: VEGF-stimulated ADSC/ECFC co-culture, at 10 µM, stronger effect = higher value
[5] = GLP1 release stimulators, primary, NCI-H716, NPC library (AID 1117341;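 active = compound raises GLP1 secretion from the human gut endocrine cells, with no numeric limit stated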); settings: NCI-H716 cells, at 10 µM, stronger effect = higher value
[6] = HCT116 colon cancer cell growth inhibition, primary screen, CellTiter-Glo luminescence, NPC library (AID 1117342;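 active = compounds that lower survival of HCT116 colon cancer cells in the luminescence readout, no numeric limit stated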); settings: at 20 µM (top of the series)
[7] = reduced SW480 viability measured with CellTiter-Glo, NPC library, primary (AID 1117343;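 active = compounds that lower viability of the colon cancer cells in the luminescence readout, with no numeric limit stated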); settings: CellTiter-Glo luminescence; at 20 µM (top of the series) unless noted
[8] = NPC library primary testing for decreased DLD-1 cell viability via CellTiter-Glo (AID 1117346;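 active = compounds that lower survival of DLD-1 colon cancer cells in the luminescence readout, no cutoff given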); settings: DLD-1 viability, CellTiter-Glo luminescence; at 20 µM (top of the series)
[9] = viability loss in pontine glioma line – cell-based, JHH-DIPG-1, MIPE4.0, CellTiter-Glo, qHTS, dose response (AID 1347062; cut-off not given, nearly all actives have AC50 up to about 27 µM;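 for AC50: cells exposed to compound for two days before readout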); settings: JHH-DIPG-1 viability, CellTiter-Glo ATP luminescence
[10] = viability loss in pontine glioma line – cell-based, SU-DIPG-IV, MIPE4.0, CellTiter-Glo, qHTS, dose response (AID 1347063; cut-off not given, nearly all actives have AC50 up to about 30 µM;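 note: compound exposure lasted 48 hours before the viability readout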); settings: CellTiter-Glo ATP luminescence
[11] = growth inhibition of DIPG cells – cell-based, MIPE4.0 library, CellTiter-Glo luminescence, qHTS (AID 1347066; cut-off not given, nearly all actives have AC50 up to about 30 µM;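 note: cells exposed to compound for 48 hours before readout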); settings: SU-DIPG-VI viability, CellTiter-Glo ATP luminescence
[12] = viability loss in pontine glioma line – cell-based, SU-DIPG-XIII, MIPE4.0, CellTiter-Glo, qHTS, dose response (AID 1347061; cut-off not given, nearly all actives have AC50 up to about 37 µM;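 note: cells exposed to compound for 48 hours before readout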); settings: CellTiter-Glo ATP luminescence
[13] = viability loss with induced miR-34 in A549 – imaging, A549 dox-inducible miR-34, nuclei and caspase counts, primary screen (AID 1347080;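 active = compounds whose cell count with miR-34 switched on is under 0.7 times the count with it off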); settings: A549 miR-34 inducible, Hoechst nuclei count, 48 h
[14] = MELAS cybrid and Rieske KO viability enhancers – cell-based, MELAS cybrids, Rieske KO mouse fibroblasts, CellTiter-Glo, primary screen (AID 1508586;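 active = mean z-score across replicates of 1.96 or higher in either the MELAS or the Rieske mutant cell line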;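 note: z relative to plate mean and SD of compound and empty wells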); settings: low glucose
[15] = P. berghei load reduction in hepatocytes – cell-based, HepG2, luciferase luminescence, HepG2 viability, primary screen (AID 624349; in the data active = parasite load remaining mostly below about 12%, no sharp cut-off; inactive = mostly above about 10%;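 note: 100% = mean of DMSO negative control wells on the same plate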); settings: P. berghei liver stage in HepG2, luciferase luminescence, concentration not given here; parasite load remaining: stronger effect = lower value; viability: measured here: HepG2 viability without parasites
[16] = viability loss in pontine glioma line – cell-based, SU-DIPG-XXV, MIPE5.0, CellTiter-Glo, qHTS, dose response (AID 1347065; cut-off not given, nearly all actives have AC50 up to about 26 µM;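 note: cells exposed to compound for 48 hours before ATP readout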); settings: CellTiter-Glo ATP luminescence
[17] = growth inhibition of DIPG cells – cell-based, MIPE5.0 library, qHTS (AID 1347068; cut-off not given, nearly all actives have IC50 up to about 30 µM); settings: SU-DIPG-XXV viability
[18] = drug combination growth inhibition, ovarian cancer – cell-based, oncology-focused library, rucaparib conditional, profiling panel (AID 1508598); settings: patient-derived ovarian cancer cells, CellTiter-Glo viability, 144 h, stronger effect = lower value
[19] = stronger effect = lower value, cell number ratio, induced over uninduced
[20] = measured here: relative caspase fold change +Dox/-Dox
[21] = measured here: total cells with miR-34 induction, stronger effect = lower value
[22] = measured here: total cells without miR-34 induction
[23] = MELAS cybrid survival, CellTiter-Glo 48 h, stronger effect = higher value
[24] = Rieske KO mouse fibroblast survival, CellTiter-Glo 72 h

CC=CC1=C(C(=O)O)N2C(=O)[C@@H](NC(=O)[C@H](N)c3ccc(O)cc3)[C@H]2SC1
inactive: nuclear beta-catenin stimulation ([1]; at 10 µM) 1% | insulin secretion stimulation [2] -0.3% | viability decrease [3] 4.9% | tube area decrease [4] -8.9% | GLP1 secretion stimulation [5] -4% | inhibition of viability [6] 41.6% | viability decrease (inhibition) [7] 45.4% | viability decrease (inhibition) [8] 33.9% | outcome [9] | outcome [10] | outcome [11]
2.9%: nuclear beta-catenin stimulation ([1]; stimulation, at 2 µM)

NC(=O)Cc1cccc(C(=O)c2ccccc2)c1N
0.903: fold change [13, 20]
7400: cell count [13, 21]
2.6%: nuclear beta-catenin stimulation ([1]; stimulation, at 2 µM)
-0.195: z-score [14, 24]
8200: cell count [13, 22]
inactive: nuclear beta-catenin stimulation ([1]; at 10 µM) 3% | insulin secretion stimulation [2] -0.1% | viability decrease [3] 4.9% | tube area decrease [4] 12.4% | GLP1 secretion stimulation [5] -1.1% | inhibition of viability [6] -6.03% | viability decrease (inhibition) [7] -28.7% | viability decrease (inhibition) [8] 6.9% | outcome [12] | outcome [9] | outcome [10] | outcome [11] | fold change [13, 19] 0.902 | z-score [14, 23] -0.418

C[C@@H]1C[C@H]2[C@@H]3CCC4=CC(=O)C=C[C@]4(C)[C@@]3(Cl)[C@@H](O)C[C@]2(C)[C@@]1(OC(=O)c1ccco1)C(=O)CCl
-0.104: z-score [14, 24]
active: tube area decrease [4] 99.7% | inhibition of viability [6] 67% | viability decrease (inhibition) [7] 119% | viability decrease (inhibition) [8] 95.5% | AC50 [9] 4.69 µM | AC50 [10] 13.2 µM | AC50 [16] 29.5 µM | AC50 [11] 20.9 µM
2.8%: nuclear beta-catenin stimulation ([1]; stimulation, at 2 µM)
5090: cell count [13, 22]
inactive: parasite load remaining [15] 101% and 89.2% | nuclear beta-catenin stimulation ([1]; at 10 µM) 23.1% | insulin secretion stimulation [2] -0.7% | viability decrease [3] -43% | GLP1 secretion stimulation [5] 3.9% | outcome [17] | fold change [13, 19] 0.786 | z-score [14, 23] -1.01
90.7% and 72.5%: viability [15]
1.68: fold change [13, 20]
4000: cell count [13, 21]

COc1nc(N)nc2c1ncn2[C@@H]1O[C@H](CO)[C@@H](O)[C@@H]1O
0.487: z-score [14, 24]
active: viability ([18]; at 0.00488 µM, OCI-C5x cells, without rucaparib) 98% | viability ([18]; at 0.00488 µM, OCI-P5x cells, without rucaparib) 97.2% | viability ([18]; at 0.0195 µM, OCI-C5x cells, without rucaparib) 96.1% | viability ([18]; at 0.0195 µM, OCI-P5x cells, with rucaparib 20 µM, 100% = cells with rucaparib alone) 94%
inactive: nuclear beta-catenin stimulation ([1]; at 10 µM) 2.7% | insulin secretion stimulation [2] -1.9% | viability decrease [3] -1.5% | tube area decrease [4] 5.7% | GLP1 secretion stimulation [5] 0.9% | inhibition of viability [6] -1.43% | viability decrease (inhibition) [7] -15.5% | viability decrease (inhibition) [8] -11.9% | outcome [12] | outcome [9] | outcome [10] | outcome [11] | z-score [14, 23] 0.551 | viability ([18]; at 0.000305 µM, OCI-C5x cells, with rucaparib 10 µM, 100% = cells with rucaparib alone) 129% | viability ([18]; at 0.000305 µM, OCI-C5x cells, without rucaparib) 109% | viability ([18]; at 0.000305 µM, OCI-P5x cells, with rucaparib 20 µM, 100% = cells with rucaparib alone) 104% | viability ([18]; at 0.000305 µM, OCI-P5x cells, without rucaparib) 107% | viability ([18]; at 0.00122 µM, OCI-C5x cells, with rucaparib 10 µM, 100% = cells with rucaparib alone) 114% | viability ([18]; at 0.00122 µM, OCI-C5x cells, without rucaparib) 106% | viability ([18]; at 0.00122 µM, OCI-P5x cells, with rucaparib 20 µM, 100% = cells with rucaparib alone) 101% | viability ([18]; at 0.00122 µM, OCI-P5x cells, without rucaparib) 105% | viability ([18]; at 0.00488 µM, OCI-C5x cells, with rucaparib 10 µM, 100% = cells with rucaparib alone) 108% | viability ([18]; at 0.00488 µM, OCI-P5x cells, with rucaparib 20 µM, 100% = cells with rucaparib alone) 101% | viability ([18]; at 0.0195 µM, OCI-C5x cells, with rucaparib 10 µM, 100% = cells with rucaparib alone) 112%
0.8%: nuclear beta-catenin stimulation ([1]; stimulation, at 2 µM)

— PubChem BioAssay
